Data on seven compounds can be found in PubChem BioAssay (NCATS).

Unmarked numbers belong to inactive results. Inconclusive results are not listed. Active and inactive are the calls of the source. Unless noted, calls come from the whole dose curve; as a rule, active = well fitted curve in either direction with a large enough effect (not every such curve was filed as active); inconclusive = small, poorly fitted or top-dose-only effect, or another doubt; inactive = flat fitted curve, though single readings scatter.

For experiment [1], the target named is Lysosomal acid glucosylceramidase (Homo sapiens) (UniProt P04062). As to the kind of experiment: Glucocerebrosidase-p2 (AID 348; in the data active = potency below about 10 µM; note: potency is the fitted concentration of half-maximal effect). As to conditions: purified GBA, blue fluorogenic substrate, 40 min. In outline:
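Normal human glucocerebrosidase (0.2 nM) with blue fluorogenic substrate (80 uM final) in citrate/phosphate pH 5.9 with 10mM sodium taurocholate, 0.01% tween-20; 40 min RT, NaOH/glycine stop; fluorescence Ex 365/Em 440; AC50 from a titration from 0.6 nM upwards.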

Experiment [2] deals with Cytochrome P450 1A2 (Homo sapiens) (UniProt P05177). As to the kind of experiment: p450-cyp1a2 (AID 410; calls by dose curve; note: potency is the fitted concentration of half-maximal effect;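 for activity change, negative = inhibition: -100% = full effect of reference inhibitor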). As to conditions: recombinant CYP1A2, luciferin-ME demethylation, luminescence; series mostly up to 57 µM. The procedure, abridged: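 Read-out is luminescence from luciferin produced by CYP1A2 demethylation of Luciferin-ME (100uM, at Km). Detection reagent stopped the 60 min NADPH-dependent reaction; signals were normalized to 57 uM furafylline.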

The nature of experiment [3]: NFAT Signaling Pathway (AID 444).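 Note: carbachol stimulus at about its EC50 of 1 µM final; % is set by controls: 0 for no effect and ±100 for the full control effect.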 As to conditions: Jurkat NFAT-bla M1, carbachol, beta-lactamase ratio, 5 h; at 7.69 µM (top of the series) unless noted. In outline:
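Read-out: CCF4 FRET ratio (460 nm/530 nm) after 1 h RT dye loading, used for %activity and AC50 from titration series. Cells: Jurkat NFAT-β-lactamase/M1 line, treated with compound plus 1 uM carbachol for 5 h, 37 °C.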

A short description of experiment [4]: Stat Signaling Pathway (AID 446).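 Note: ME-180 cervical cancer cells given 40 pM IL-6 alongside compound; SIE-controlled beta-lactamase reporter measured as 460/530 nm FRET emission ratio; % is set by controls: 0 for no effect and ±100 for the full control effect.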 The note with it: ME-180 SIE beta-lactamase reporter, IL-6 stimulated, 5 h; at 7.69 µM (top of the series) unless noted. The procedure, abridged:
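Overnight-plated ME-180 cells bearing a STAT Inducible Element beta-lactamase reporter; 5 h co-exposure to compound and 40 pM IL-6; values normalized to 300 pM IL-6 and 125 nM JAK inhibitor controls.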

The target in experiment [5] is Glucocorticoid receptor (Homo sapiens) (UniProt P04150). As to the kind of experiment: GR-EFC Redistribution (AID 451; calls by dose curve; note: potency is the fitted concentration of half-maximal effect). The note with it: CHO-K1 GR-EFC translocation, beta-gal luminescence, 2 h. In outline: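 Translocation of GR-ED fusion to nuclear EA restores b-gal, read by luminescence after 1 h room-temperature detection. Engineered CHO-K1 biosensor cells, 1,000/well, exposed 2 h at 37 C to titrations up to 46 uM final.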

Experiment [6] has as its target Mitogen-activated protein kinase 10 (Mus musculus) (UniProt Q61831). The experiment can be described thus: JNK3 AlphaScreen Assay (AID 530).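 Note: kinase came from lysate of stimulated human HepG2 cells; signal reports phosphorylation of biotinylated GST-cJun 1-79 at Ser73 with 10 µM ATP; % is set by controls: 0 for no effect and ±100 for the full control effect.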 As to conditions: JNK3 lysate, c-Jun phosphorylation; series mostly up to 57.1 µM. In outline: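 Kinase buffer: 20 mM Tris-HCl pH 7.6, 10 mM MgCl2, 1 mM DTT, 0.1 mM Na3VO4, 0.01% Tween-20; ATP 10 uM. Substrate biotin-GST-cJun(1-79), enzyme from activated HepG2 lysates. Detection by Ser73 phospho-antibody AlphaScreen.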
On the technique in general: In Alpha technology, singlet oxygen from a donor bead excites a nearby acceptor bead.

Experiment [7] deals with 3',5'-cyclic-AMP phosphodiesterase 4B (Homo sapiens) (UniProt Q07343). As to the kind of experiment: qHTS Assay for Inhibitors of PDE-IV (AID 607; active = well fitted activation curve with a large enough effect in the main read-out, with a control signal flat, not every such curve was filed as active; note: % of control where 0% means no effect). The note with it: HEK293 ACTOne CNG channel cells, membrane potential fluorescence; series mostly up to 22.9 µM. In outline:
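Live HEK293 cells with a modified cyclic nucleotide-gated (CNG) channel report intracellular cAMP via membrane-potential dye fluorescence (ex 535/em 590 nm). Endogenous PDE-IV was targeted. Compounds were tested at up to 22.9 uM final; RO 20-1724 100 uM served as control.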
On the technique in general: In qHTS, concentration-response curves come from the screen itself.

Experiment [8] concerns the target Cytochrome P450 3A4 (Homo sapiens) (UniProt P08684). The experiment can be described thus: qHTS Assay for Activators of Cytochrome P450 3A4 (AID 885; active = well fitted curve in the direction sought with a large enough effect; an effect the other way counts as inactive or inconclusive; note: nearly all actives have a fitted effect of over 65% in size). The note with it: recombinant CYP3A4, Luciferin-PPXE luminescence, 60 min; series mostly up to 57.1 µM. In outline: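 Using 20nM recombinant human CYP3A4 in potassium phosphate (200mM), substrate Luciferin-PPXE at 25uM, luminescent luciferin detection followed a 60-min RT NADPH reaction; data scaled to 57 uM ketoconazole.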

A short description of experiment [9]: Primary qHTS for small molecule stabilizers of the endoplasmic reticulum resident proteome: Secreted ER Calcium Modulated Protein (SERCaMP) assay (AID 1508630; active = well fitted curve in the direction sought with a large enough effect; an effect the other way counts as inactive or inconclusive; note: % is set by controls: 0 for no effect and ±100 for the full control effect). As to conditions: SH-SY5Y GLuc-SERCaMP (Gaussia luciferase released on ER calcium loss) secretion, thapsigargin, luminescence; series mostly up to 38.4 µM. In outline: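 The SH-SY5Y reporter protocol was run at 3 concentrations up to 38.3 uM (primary) or 11 concentrations (follow-up): 16 h compound, 100 nM thapsigargin for 4 h, then extracellular luciferase luminescence.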

Experiment [10] addresses Glucocorticoid receptor (Homo sapiens) (UniProt P04150). As to the kind of experiment: GR-GFP Redistribution (AID 450;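 active = compounds whose dose series gives a full or clear partial fitted curve of increased nuclear translocation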; note: potency is the fitted concentration of half-maximal effect). The note with it: U2OS GR-GFP nuclear translocation, laser cytometry, 2 h.
Experiment [11] has as its target Cytochrome P450 2C9 (Homo sapiens) (UniProt P11712). The experiment can be described thus: qHTS Assay for Inhibitors and Substrates of Cytochrome P450 2C9 (AID 883; active = well fitted curve in the direction sought with a large enough effect; an effect the other way counts as inactive or inconclusive; note: % is set by controls: 0 for no effect and ±100 for the full control effect; nearly all actives have a fitted effect of over 60% in size). As to conditions: recombinant CYP2C9, luciferin-H luminescence, 60 min; series mostly up to 57.1 µM. In outline:
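Inhibition of CYP2C9 is scored as loss of luminescence, with 57uM sulphaphenazole defining 100% inhibition. Substrate Luciferin-H is used at 100uM, equal to its KM; enzyme at 10nM in 25mM KPO4, 60 min at 37C with NADPH regeneration.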

Experiment [12] concerns the target Cytochrome P450 2C19 (Homo sapiens) (UniProt P33261). The experiment can be described thus: qHTS Assay for Inhibitors and Substrates of Cytochrome P450 2C19 (AID 899; active = well fitted curve in the direction sought with a large enough effect; an effect the other way counts as inactive or inconclusive; note: % is set by controls: 0 for no effect and ±100 for the full control effect; nearly all actives have a fitted effect of over 60% in size). The note with it: recombinant CYP2C19, luciferin-H EGE luminescence; series mostly up to 57.1 µM. In outline:
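5nM enzyme + 10uM Luciferin-H EGE (=KM), 50mM KPO4; cpd pin-transferred, 10 min 37C; NADPH regen, 60 min 37C; stopped w/ luciferin detection reagent, 20 min; luminescence. Normalized to 57uM ketoconazole (AC100).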

Experiment [13] can be described thus: qHTS Assay for Identification of Small Molecule Agonists for Hypoxia Response Element Signaling Pathway (AID 914; active = well fitted activation curve with a large enough effect in the signal ratio, with a control signal flat, not every such curve was filed as active; the % refers to the signal ratio; note: % of control where 0% means no effect). As to conditions: ME-180 HRE-bla reporter, beta-lactamase ratio, CoCl2, 17 h; activation: active compounds read high. The procedure, abridged:
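Read-out: CCF4 FRET ratio of 460nm to 530nm emission (excitation 405nm) after 2.5 hours at room temperature, taken from HRE-bla ME-180 cells that had been exposed to compound and EC50 CoCl2 for 17 hours.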

A short description of experiment [14]: AP1 Signaling Pathway (AID 357). The note with it: ME-180 (cervical carcinoma) AP-1-bla reporter, EGF-induced, beta-lactamase ratio, 5 h; at 7.69 µM (top of the series) unless noted. The procedure, abridged:
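A ratiometric CCF4 readout (405 nm excitation; 460 and 530 nm emission) quantified AP-1-driven beta-lactamase in ME-180 cells after 5 h with compound and EC50 EGF; AC50 values were derived for activators and inhibitors.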

The target of experiment [15] is Cytochrome P450 3A4 (Homo sapiens) (UniProt P08684). The experiment can be described thus: qHTS Assay for Inhibitors and Substrates of Cytochrome P450 3A4 (AID 884; active = well fitted curve in the direction sought with a large enough effect; an effect the other way counts as inactive or inconclusive; note: potency is the fitted concentration of half-maximal effect; nearly all actives have a fitted effect of over 50% in size). As to conditions: recombinant CYP3A4, Luciferin-PPXE luminescence; series mostly up to 57.1 µM. The procedure, abridged: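 Luminescent readout of luciferin produced by CYP3A4 (20 nM) dealkylation of Luciferin-PPXE, 25 uM (its KM). NADPH-driven reaction ran 60 min at RT after 10 min compound preincubation; data scaled to 57 uM ketoconazole as 100% inhibition.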
Sequence of Cytochrome P450 3A4 (Homo sapiens) (P08684 whole entry, looked up): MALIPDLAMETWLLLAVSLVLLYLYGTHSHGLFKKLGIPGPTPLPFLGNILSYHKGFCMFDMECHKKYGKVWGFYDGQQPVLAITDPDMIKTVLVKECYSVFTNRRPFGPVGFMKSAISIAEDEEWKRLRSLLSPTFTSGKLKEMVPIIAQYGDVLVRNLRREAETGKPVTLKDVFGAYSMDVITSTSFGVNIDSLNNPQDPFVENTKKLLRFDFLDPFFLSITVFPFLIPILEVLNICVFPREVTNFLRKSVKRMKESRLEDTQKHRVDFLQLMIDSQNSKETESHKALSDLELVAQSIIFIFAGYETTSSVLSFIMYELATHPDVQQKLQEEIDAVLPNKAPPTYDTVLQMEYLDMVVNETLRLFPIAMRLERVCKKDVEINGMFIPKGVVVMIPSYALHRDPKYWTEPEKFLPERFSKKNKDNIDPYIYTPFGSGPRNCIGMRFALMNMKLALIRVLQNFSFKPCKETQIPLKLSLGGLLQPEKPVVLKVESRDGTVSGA

Sequence of 3',5'-cyclic-AMP phosphodiesterase 4B (Homo sapiens) (Q07343 whole entry, looked up): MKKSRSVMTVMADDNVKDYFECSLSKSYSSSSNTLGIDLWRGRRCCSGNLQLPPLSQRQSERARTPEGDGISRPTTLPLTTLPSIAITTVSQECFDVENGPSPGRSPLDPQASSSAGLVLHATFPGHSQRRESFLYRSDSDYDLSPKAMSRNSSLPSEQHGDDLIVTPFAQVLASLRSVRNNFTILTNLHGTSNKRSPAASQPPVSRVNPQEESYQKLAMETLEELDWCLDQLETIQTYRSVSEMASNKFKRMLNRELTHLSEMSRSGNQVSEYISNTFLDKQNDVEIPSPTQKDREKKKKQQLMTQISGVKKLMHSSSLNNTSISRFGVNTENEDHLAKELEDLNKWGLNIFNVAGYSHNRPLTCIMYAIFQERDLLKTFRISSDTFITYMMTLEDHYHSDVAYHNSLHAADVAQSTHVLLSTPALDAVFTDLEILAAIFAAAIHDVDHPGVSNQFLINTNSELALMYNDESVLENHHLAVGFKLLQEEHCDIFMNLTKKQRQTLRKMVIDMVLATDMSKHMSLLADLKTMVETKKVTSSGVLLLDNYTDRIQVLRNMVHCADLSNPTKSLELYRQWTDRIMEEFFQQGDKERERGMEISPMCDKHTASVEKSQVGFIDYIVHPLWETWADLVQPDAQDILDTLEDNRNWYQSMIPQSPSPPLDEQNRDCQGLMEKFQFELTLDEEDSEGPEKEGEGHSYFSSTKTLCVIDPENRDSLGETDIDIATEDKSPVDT
Sequence of Glucocorticoid receptor (Homo sapiens) (P04150 whole entry, looked up, the tested form may be a part): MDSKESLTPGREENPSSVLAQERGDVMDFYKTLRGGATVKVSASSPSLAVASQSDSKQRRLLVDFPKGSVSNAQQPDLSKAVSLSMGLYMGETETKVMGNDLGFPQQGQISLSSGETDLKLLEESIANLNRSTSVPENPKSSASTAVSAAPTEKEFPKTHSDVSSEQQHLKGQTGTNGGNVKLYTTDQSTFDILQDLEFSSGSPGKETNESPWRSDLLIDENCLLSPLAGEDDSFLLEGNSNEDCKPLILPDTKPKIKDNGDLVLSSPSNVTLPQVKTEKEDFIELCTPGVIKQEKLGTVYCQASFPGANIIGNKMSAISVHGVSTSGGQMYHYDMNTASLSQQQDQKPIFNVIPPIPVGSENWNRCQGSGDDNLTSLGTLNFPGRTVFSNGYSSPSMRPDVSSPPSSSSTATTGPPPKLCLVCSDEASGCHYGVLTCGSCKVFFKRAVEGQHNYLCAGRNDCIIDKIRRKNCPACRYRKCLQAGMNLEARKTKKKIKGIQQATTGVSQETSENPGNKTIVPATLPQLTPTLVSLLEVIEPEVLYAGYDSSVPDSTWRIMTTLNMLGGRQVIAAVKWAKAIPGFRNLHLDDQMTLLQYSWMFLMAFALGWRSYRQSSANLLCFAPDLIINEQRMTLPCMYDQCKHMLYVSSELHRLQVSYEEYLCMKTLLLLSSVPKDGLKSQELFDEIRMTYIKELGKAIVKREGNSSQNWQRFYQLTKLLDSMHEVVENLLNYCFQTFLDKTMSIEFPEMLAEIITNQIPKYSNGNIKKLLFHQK
Sequence of Lysosomal acid glucosylceramidase (Homo sapiens) (P04062 whole entry, looked up): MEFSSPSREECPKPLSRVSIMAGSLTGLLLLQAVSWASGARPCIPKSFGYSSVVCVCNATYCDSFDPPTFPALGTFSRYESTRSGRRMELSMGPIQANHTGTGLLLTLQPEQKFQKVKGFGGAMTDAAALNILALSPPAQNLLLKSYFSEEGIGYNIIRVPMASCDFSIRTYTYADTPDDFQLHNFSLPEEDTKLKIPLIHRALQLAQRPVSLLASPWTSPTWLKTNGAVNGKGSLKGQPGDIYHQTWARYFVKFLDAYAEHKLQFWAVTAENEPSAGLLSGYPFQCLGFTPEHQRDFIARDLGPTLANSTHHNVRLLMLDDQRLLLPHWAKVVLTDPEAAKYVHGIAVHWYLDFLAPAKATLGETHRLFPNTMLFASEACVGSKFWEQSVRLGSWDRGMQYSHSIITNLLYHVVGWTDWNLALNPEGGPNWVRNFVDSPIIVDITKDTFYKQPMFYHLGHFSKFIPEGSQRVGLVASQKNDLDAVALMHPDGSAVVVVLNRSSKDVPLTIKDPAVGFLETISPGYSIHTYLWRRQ
Sequence of Cytochrome P450 1A2 (Homo sapiens) (P05177 whole entry, looked up): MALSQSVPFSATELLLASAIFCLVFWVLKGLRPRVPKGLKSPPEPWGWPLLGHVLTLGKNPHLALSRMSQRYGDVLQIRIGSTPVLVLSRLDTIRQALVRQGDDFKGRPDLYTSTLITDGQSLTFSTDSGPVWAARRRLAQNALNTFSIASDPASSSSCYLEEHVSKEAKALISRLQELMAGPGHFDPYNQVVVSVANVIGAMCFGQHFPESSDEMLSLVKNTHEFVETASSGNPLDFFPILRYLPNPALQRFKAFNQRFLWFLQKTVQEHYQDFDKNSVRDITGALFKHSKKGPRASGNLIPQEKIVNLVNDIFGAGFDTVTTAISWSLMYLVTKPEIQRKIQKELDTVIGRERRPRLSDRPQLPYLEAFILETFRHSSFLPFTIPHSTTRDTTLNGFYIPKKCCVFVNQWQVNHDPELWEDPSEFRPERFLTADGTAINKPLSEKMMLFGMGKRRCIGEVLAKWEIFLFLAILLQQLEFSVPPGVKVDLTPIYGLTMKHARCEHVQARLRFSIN
Sequence of Cytochrome P450 2C19 (Homo sapiens) (P33261 whole entry, looked up): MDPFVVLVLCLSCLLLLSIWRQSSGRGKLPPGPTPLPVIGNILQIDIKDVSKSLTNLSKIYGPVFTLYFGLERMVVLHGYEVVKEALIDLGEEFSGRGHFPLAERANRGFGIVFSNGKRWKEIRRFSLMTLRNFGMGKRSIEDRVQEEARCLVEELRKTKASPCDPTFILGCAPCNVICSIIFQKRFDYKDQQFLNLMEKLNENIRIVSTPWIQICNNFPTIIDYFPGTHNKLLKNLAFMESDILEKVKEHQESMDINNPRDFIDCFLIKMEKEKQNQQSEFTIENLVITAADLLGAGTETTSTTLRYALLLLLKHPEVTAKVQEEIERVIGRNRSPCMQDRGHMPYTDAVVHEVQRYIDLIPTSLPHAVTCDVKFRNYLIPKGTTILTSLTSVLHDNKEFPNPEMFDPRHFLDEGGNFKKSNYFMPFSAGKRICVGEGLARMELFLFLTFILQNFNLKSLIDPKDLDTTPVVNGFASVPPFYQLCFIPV
Sequence of Cytochrome P450 2C9 (Homo sapiens) (P11712 whole entry, looked up): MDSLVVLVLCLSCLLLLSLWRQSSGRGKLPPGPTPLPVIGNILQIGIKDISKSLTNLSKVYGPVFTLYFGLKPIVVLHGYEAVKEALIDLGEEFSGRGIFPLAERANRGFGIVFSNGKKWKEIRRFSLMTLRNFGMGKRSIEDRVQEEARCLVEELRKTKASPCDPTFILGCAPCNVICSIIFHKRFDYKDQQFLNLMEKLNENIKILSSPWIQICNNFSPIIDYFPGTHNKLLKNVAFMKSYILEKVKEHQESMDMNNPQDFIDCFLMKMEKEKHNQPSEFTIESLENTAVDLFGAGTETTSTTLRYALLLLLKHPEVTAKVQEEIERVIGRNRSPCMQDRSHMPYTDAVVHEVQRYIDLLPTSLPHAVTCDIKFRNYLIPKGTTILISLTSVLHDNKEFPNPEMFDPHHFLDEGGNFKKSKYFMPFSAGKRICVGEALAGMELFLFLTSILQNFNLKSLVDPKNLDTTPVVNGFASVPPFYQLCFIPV

Consider `O=S(=O)(c1ccccc1)N1CCC2(CCN(c3ncccn3)CC2)CC1`, for which the Potency was > 11.4 µM in experiment [1] and > 46 µM in experiment [5]. Also, the Potency result in experiment [2], in experiment [6], in experiment [7] and in experiment [8] was “inactive” in each case. Besides, the activity change, negative = inhibition in [3] was -15.7%. Moreover, the activity, negative = inhibition in experiment [4] was -15.6%. The result in experiment [9] was inactive.

`COc1ncc2nc(C)c(=O)n(CCC#N)c2n1`: the Potency in [1] was > 11.4 µM; in experiment [2] it was 15.8 µM (active); in experiment [10], > 9.22 µM; in experiment [5], > 46 µM. Further, the activity change, negative = inhibition in experiment [3] is -6.19%. Also, the activity, negative = inhibition in experiment [4] was -5.09%. Moreover, the Potency result in experiment [6], in experiment [7], in experiment [11] and in [12] was “inactive” in each case. Further, the activation in experiment [13] was 7.94%. In addition, the outcome in [9] was inactive.

For `N#Cc1ccc(CN2CC3(CCN(C(=O)c4ccncc4)CC3)C2)cc1`, the Potency in experiment [1] was > 11.4 µM. Further, in experiment [14], the activity change, negative = inhibition was 9.93%. The Potency result in experiment [6], in experiment [7] and in experiment [8] was “inactive” in each case. Further, in experiment [9], the outcome was inactive.

`COc1ccc(C(=O)N2CCC3(CCCN(Cc4nccs4)C3)CC2)cc1`: the Potency was > 11.4 µM in [1] and > 46 µM in experiment [5]. In addition, the activity change, negative = inhibition in experiment [14] was -4.03%. Besides, the activity, negative = inhibition in experiment [4] is -4.62%. Further, the Potency result in [6], in experiment [7] and in experiment [8] was “inactive” each time. Moreover, the outcome in experiment [9] was inactive.

Take `O=C(c1ccncc1)N1CCC[C@@]2(CCN(Cc3cc(C(F)(F)F)cc(C(F)(F)F)c3)C2)C1`: the Potency was > 11.4 µM in experiment [1] and > 46 µM in experiment [5]. Moreover, the activity change, negative = inhibition in experiment [14] is 8.67%. The activity, negative = inhibition in experiment [4] was -0.599%. In addition, the Potency result in experiment [6] and in [7] was “inactive” in each case. For the same compound, the result in [9] was inactive.

Regarding `O=C(c1csnn1)N1CCC2(CCCN(c3ccc(-c4ccccc4)cc3)C2)CC1`, the results for the Potency in experiment [1], in experiment [5] and in experiment [15] were > 11.4 µM, > 46 µM and 7.94 µM (active), respectively. The Potency entry in experiment [2], in experiment [6], in experiment [7] and in experiment [8] was “inactive” each time. For the same compound, the activity change, negative = inhibition in experiment [3] was -15.8%. Further, the activity, negative = inhibition in [4] is 1.9%. For the same compound, the outcome in experiment [9] was inactive.

Take `Cn1c(=O)cnc2cnc(Nc3ccccc3)nc21`: the Potency was > 11.4 µM in [1], 2 µM (active) in experiment [2], > 9.22 µM in experiment [10] and > 46 µM in [5]. Besides, the activity change, negative = inhibition in [3] is -6.55%. In addition, in experiment [4], the activity, negative = inhibition is -16.6%. Moreover, in experiment [8], the Potency entry is “inactive”. For the same compound, in experiment [9], the outcome was inactive.
